This is an account of results in the supplement of paper PMC9262897, “Low-cost anti-mycobacterial drug discovery using engineered E. coli” (Nature Communications, 2022).

What all share (test): growth (OD600 after 10 h); higher = more growth (less inhibition)
For assay [1], the system named is E. coli TESEC Alr+ wild-type control. As to conditions: compound 0.1 mM; raw OD600 reference: median of DMSO wells 0.241, cell-free background 0.041. Here is the method:
(§1)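 TESEC Mtb Alr E. coli, or the Alr+ wild-type control, in 384-well plates with Prestwick library compounds at 0.1 mM and 1% DMSO, across arabinose induction levels of 1E3 to 1E7 nM. Growth is read as OD600 after 10 h at 37 °C in triplicate biological replicates.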

The subject of assay [2] is E. coli TESEC Mtb Alr. Conditions: compound 0.1 mM. Here is the method: as §1
A further assay has as its system E. coli TESEC Mtb Asd. Conditions: compound 0.1 mM. As to the method: (§2)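 TESEC E. coli strains in which the native enzyme is deleted and replaced by arabinose-inducible Mtb Asd, DapB, CysH or TrpD, each grown in its selective medium. Strains were screened against the Prestwick library at 0.1 mM and 1% DMSO in 384-well format at low and high arabinose induction. Growth is read as OD600 after 10 h in triplicate.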

A further assay relates to E. coli TESEC Mtb DapB. Conditions: compound 0.1 mM. As to the method: as §2
For assay [3], the system named is E. coli TESEC Alr+ wild-type control. Conditions: compound 0.1 mM; raw OD600 reference: median of DMSO wells 0.49, cell-free background 0.052. As to the method:
(§3)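 TESEC Mtb Alr E. coli (ΔaraC ΔtolC ΔentC Δalr ΔdadX, arabinose-inducible Mtb Alr) or the Alr+ wild-type control strain, grown in defined M9-fructose medium without D-alanine in 96-well plates with Prestwick library compounds at 0.1 mM and 1% DMSO. Low Alr induction is 0.1 µM arabinose and high induction is 10 mM arabinose.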

Assay [4] concerns E. coli TESEC Mtb Alr. As to conditions: compound 0.1 mM. Here is the method: as §3
This is another data set of the same source.

[5] abbreviates: arabinose 1000 nM, raw OD600 reference: median of DMSO wells 0.294, cell-free background 0.041.
Where [6] appears, read: arabinose 10000 nM, raw OD600 reference: median of DMSO wells 0.264, cell-free background 0.041.
Where [7] appears, read: arabinose 100000 nM, raw OD600 reference: median of DMSO wells 0.201, cell-free background 0.041.
Setting [8] is: arabinose 1000000 nM, raw OD600 reference: median of DMSO wells 0.193, cell-free background 0.041.
[9] abbreviates: arabinose 10000000 nM, raw OD600 reference: median of DMSO wells 0.146, cell-free background 0.041.
[10] abbreviates: arabinose induction (level): High, raw OD600 reference: median of DMSO wells 0.331, cell-free background 0.041.
[11] abbreviates: arabinose induction (level): Low, raw OD600 reference: median of DMSO wells 0.417, cell-free background 0.041.
Where [12] appears, read: arabinose induction (level): High, raw OD600 reference: median of DMSO wells […], cell-free background 0.041.
Where [13] appears, read: arabinose induction (level): Low, raw OD600 reference: median of DMSO wells 0.227, cell-free background 0.041.
[14] abbreviates: arabinose 100 nM, raw OD600 reference: median of DMSO wells 0.413, cell-free background 0.052.
Where [15] appears, read: arabinose 10000000 nM, raw OD600 reference: median of DMSO wells […], cell-free background 0.052.

Where a name gives a salt, the structure may show the parent alone. ± gives the standard deviation of the averaged measurements.

As for `CC(C(=O)O)c1cccc(C(=O)c2ccccc2)c1` (configuration not stated) [Ketoprofen], the growth in assay [1] was 0.227 ± 0.0059; in the assay on E. coli TESEC Mtb Alr [2] (setting [5]), 0.249 ± 0.014; in the assay on E. coli TESEC Mtb Alr [2] (setting [6]) it was 0.271 ± 0.012; in the assay with E. coli TESEC Mtb Alr [2] (setting [7]), 0.172 ± 0.012; in the assay with E. coli TESEC Mtb Alr [2] (setting [8]), 0.191 ± 0.0088; in the assay on E. coli TESEC Mtb Alr [2] (setting [9]) it was 0.145 ± 0.0059. In addition, the growth in the assay on E. coli TESEC Mtb Asd (setting [10]) is 0.247 ± 0.013; with E. coli TESEC Mtb Asd (setting [11]) it was 0.335 ± 0.038; in the assay on E. coli TESEC Mtb DapB (setting [12]), 0.184 ± 0.018; with E. coli TESEC Mtb DapB (setting [13]), 0.248 ± 0.058; in assay [3], 0.533 ± 0.084; in the assay with E. coli TESEC Mtb Alr [4] (setting [14]), 0.428 ± 0.018. Also, in the assay on E. coli TESEC Mtb Alr [4] (setting [15]), the growth was determined as 0.36 ± 0.005.
For the compound `CCOC(=O)[C@H](CCc1ccccc1)N[C@H]1CCc2ccccc2N(CC(=O)O)C1=O` [Benazepril HCl], the growth came to 0.245 ± 0.011 in assay [1]; 0.044 ± 0.0065 in the assay on E. coli TESEC Mtb Alr [2] (setting [5]); 0.0504 ± 0.011 in the assay on E. coli TESEC Mtb Alr [2] (setting [6]); 0.253 ± 0.023 in the assay on E. coli TESEC Mtb Alr [2] (setting [7]); 0.173 ± 0.0047 in the assay with E. coli TESEC Mtb Alr [2] (setting [8]); 0.1615 ± 0.0012 in the assay with E. coli TESEC Mtb Alr [2] (setting [9]). In addition, the growth worked out at 0.293 ± 0.042 with E. coli TESEC Mtb Asd (setting [10]); 0.36 ± 0.066 in the assay on E. coli TESEC Mtb Asd (setting [11]); 0.198 ± 0.0085 in the assay with E. coli TESEC Mtb DapB (setting [12]); 0.24 ± 0.038 in the assay with E. coli TESEC Mtb DapB (setting [13]); 0.559 ± 0.042 in assay [3]; 0.0476 ± 0.0029 with E. coli TESEC Mtb Alr [4] (setting [14]). The compound further registered a growth with E. coli TESEC Mtb Alr [4] (setting [15]) of 0.331 ± 0.015.
For `COc1cc(Cc2cnc(N)nc2N)cc(OC)c1OC` [Trimethoprim], the growth in assay [1] was 0.0601 ± 0.0005; with E. coli TESEC Mtb Alr [2] (setting [5]) it was 0.04863 ± 0.00047; with E. coli TESEC Mtb Alr [2] (setting [6]) it was 0.0442 ± 0.00076; with E. coli TESEC Mtb Alr [2] (setting [7]) it was 0.04953 ± 0.00035; with E. coli TESEC Mtb Alr [2] (setting [8]), 0.04553 ± 0.0004; with E. coli TESEC Mtb Alr [2] (setting [9]), 0.0534 ± 0.00081. For the same compound, the growth with E. coli TESEC Mtb Asd (setting [10]) came to 0.0958 ± 0.044; in the assay on E. coli TESEC Mtb Asd (setting [11]), 0.0867 ± 0.014; with E. coli TESEC Mtb DapB (setting [12]) it was 0.0742 ± 0.0018; in the assay on E. coli TESEC Mtb DapB (setting [13]), 0.0572 ± 0.0041; in assay [3], 0.0896 ± 0.0014; in the assay with E. coli TESEC Mtb Alr [4] (setting [14]), 0.0922 ± 0.026. The compound further showed a growth in the assay on E. coli TESEC Mtb Alr [4] (setting [15]) of 0.0701 ± 0.0035.
As for `O=C1c2c(O)ccc(O)c2C(=O)c2c(NCCNCCO)ccc(NCCNCCO)c21` [Mitoxantrone dihydrochloride], the growth in assay [1] stood at 0.355 ± 0.0023; in the assay on E. coli TESEC Mtb Alr [2] (setting [5]) it was 0.3551 ± 0.0031; in the assay with E. coli TESEC Mtb Alr [2] (setting [6]), 0.3438 ± 0.0024; with E. coli TESEC Mtb Alr [2] (setting [7]), 0.3501 ± 0.0014; with E. coli TESEC Mtb Alr [2] (setting [8]) it was 0.3506 ± 0.001; with E. coli TESEC Mtb Alr [2] (setting [9]) it was 0.3496 ± 0.0028. In addition, the growth in the assay on E. coli TESEC Mtb Asd (setting [10]) was 0.36 ± 0.0066; in the assay on E. coli TESEC Mtb Asd (setting [11]), 0.3445 ± 0.0031; in the assay with E. coli TESEC Mtb DapB (setting [12]) it was 0.348 ± 0.0055; in the assay with E. coli TESEC Mtb DapB (setting [13]), 0.348 ± 0.0049; in assay [3] it was 0.259 ± 0.051; in the assay with E. coli TESEC Mtb Alr [4] (setting [14]) it was 0.231 ± 0.0097. For the same compound, the growth with E. coli TESEC Mtb Alr [4] (setting [15]) is 0.292 ± 0.025.
